This is an account of results in PubChem BioAssay.

SMILES strings stand for the structures. The source made the active and inactive calls.

Assay [1] is described as follows: binders of probe aFSTL3 on microarray, primary screen, stem cell growth factor project, biochemical, small-molecule microarray, fluorescence 635/667 (AID 1064).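 Note: measures binding of the biotinylated anti-FSTL3 antibody to printed compounds.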 The note with it: higher = more signal.
Assay [2] is described as follows: binders from COS7 lysate, DM2A8 probe, primary screen, torsin A project, cell lysate, small-molecule microarray, fluorescence 635/667 (AID 1065). The note with it: higher = more signal, COS7 lysate expressing mutant human TOR1A.
A short description of assay [3]: binders of probe aFGF2 on microarray, primary screen, stem cell growth factor project, biochemical, small-molecule microarray, fluorescence 635/667 (AID 1067).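 Note: measures binding of biotinylated aFGF2 protein to printed compounds on slides; z-score merges feature fluorescence and signal-to-noise across triplicate slides.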 The note with it: higher = more signal.
Assay [4] is described as follows: binders of probe aFGF10 on microarray, primary screen, stem cell growth factor project, biochemical, small-molecule microarray, fluorescence 635/667 (AID 1071).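 Note: score merges 667 nm spot intensity and signal to noise from triplicate slides.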 The following applies: higher = more signal.
Assay [5] deals with Neurogenic locus notch homolog protein 2 (Homo sapiens) (UniProt Q04721). The assay is described as follows: Notch2 binders on small-molecule microarrays, primary screen, biochemical, small-molecule microarray, 635 nm fluorescence, stem cell growth factors (AID 1073). The following applies: Notch2 binding, higher = more signal.
Sequence of Neurogenic locus notch homolog protein 2 (Homo sapiens) (Q04721 whole entry, looked up, canonical isoform): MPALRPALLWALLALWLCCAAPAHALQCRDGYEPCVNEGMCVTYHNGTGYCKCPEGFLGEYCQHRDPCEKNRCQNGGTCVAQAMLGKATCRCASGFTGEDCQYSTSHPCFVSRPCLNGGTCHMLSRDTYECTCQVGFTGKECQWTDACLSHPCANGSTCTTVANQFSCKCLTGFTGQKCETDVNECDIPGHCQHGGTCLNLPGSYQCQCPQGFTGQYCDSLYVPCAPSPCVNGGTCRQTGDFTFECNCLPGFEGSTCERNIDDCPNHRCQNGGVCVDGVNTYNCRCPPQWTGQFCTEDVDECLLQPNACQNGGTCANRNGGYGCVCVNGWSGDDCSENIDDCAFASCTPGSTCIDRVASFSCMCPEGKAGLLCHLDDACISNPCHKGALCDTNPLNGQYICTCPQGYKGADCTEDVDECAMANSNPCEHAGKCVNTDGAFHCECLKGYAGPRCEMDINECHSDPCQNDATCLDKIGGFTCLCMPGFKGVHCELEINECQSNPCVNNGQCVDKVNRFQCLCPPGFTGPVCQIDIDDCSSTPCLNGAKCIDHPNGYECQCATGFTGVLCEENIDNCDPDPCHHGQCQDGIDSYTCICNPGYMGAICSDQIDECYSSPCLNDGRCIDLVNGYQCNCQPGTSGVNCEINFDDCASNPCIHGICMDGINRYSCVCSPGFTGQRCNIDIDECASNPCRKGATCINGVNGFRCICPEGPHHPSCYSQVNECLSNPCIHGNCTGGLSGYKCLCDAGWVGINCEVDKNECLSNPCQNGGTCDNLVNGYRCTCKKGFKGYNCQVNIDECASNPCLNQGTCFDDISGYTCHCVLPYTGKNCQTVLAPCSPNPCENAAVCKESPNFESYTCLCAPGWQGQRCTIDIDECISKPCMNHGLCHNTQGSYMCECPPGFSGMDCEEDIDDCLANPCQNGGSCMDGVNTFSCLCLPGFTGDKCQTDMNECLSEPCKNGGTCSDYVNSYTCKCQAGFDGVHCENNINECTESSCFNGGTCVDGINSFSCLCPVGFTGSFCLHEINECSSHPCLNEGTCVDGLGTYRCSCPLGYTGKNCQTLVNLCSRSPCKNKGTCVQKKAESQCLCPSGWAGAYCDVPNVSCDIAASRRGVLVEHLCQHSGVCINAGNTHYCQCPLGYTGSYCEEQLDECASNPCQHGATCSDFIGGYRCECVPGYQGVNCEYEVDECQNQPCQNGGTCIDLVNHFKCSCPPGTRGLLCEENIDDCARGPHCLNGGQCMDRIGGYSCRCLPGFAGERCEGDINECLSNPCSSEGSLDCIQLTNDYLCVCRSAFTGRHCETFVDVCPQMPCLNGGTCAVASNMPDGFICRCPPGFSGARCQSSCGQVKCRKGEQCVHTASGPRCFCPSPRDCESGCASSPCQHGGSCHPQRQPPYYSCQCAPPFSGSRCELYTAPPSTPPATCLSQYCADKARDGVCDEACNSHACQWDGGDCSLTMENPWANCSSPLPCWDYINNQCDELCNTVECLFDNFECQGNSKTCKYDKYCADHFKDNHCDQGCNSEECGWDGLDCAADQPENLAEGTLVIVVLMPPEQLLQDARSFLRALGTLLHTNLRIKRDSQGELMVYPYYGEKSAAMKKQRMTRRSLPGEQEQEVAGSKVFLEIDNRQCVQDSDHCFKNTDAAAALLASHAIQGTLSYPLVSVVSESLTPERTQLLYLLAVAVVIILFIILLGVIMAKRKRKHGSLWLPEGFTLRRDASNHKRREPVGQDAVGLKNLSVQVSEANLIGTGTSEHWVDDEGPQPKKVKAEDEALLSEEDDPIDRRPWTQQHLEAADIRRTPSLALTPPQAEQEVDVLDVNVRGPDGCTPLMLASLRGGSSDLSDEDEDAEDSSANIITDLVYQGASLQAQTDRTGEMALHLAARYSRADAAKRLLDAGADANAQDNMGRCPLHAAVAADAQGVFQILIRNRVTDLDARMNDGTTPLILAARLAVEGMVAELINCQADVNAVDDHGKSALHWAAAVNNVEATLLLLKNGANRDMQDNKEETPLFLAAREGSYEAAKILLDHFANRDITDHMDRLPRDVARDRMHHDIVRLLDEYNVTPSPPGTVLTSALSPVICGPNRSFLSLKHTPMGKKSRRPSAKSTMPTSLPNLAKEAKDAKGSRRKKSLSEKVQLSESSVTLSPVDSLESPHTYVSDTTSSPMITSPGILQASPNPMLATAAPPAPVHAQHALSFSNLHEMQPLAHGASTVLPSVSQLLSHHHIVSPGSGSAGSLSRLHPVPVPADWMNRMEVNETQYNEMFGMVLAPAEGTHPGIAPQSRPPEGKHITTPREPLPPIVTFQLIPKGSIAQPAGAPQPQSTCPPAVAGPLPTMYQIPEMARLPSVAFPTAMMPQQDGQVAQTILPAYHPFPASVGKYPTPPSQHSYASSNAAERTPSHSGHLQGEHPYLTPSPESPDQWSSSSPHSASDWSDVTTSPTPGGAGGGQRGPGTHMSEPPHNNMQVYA
For assay [6], the target named is Pro-neuregulin-1, membrane-bound isoform (Homo sapiens) (UniProt Q02297). The assay is described as follows: NRG1 binders on small-molecule microarrays, primary screen, psychiatric disease protein project, biochemical, small-molecule microarray, fluorescence 635/667 (AID 1075).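 Note: score combines 667 nm spot fluorescence with signal to noise.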 The note with it: NRG1 binding, 635 nm fluorescence, higher = more signal.
Assay [7] has as its system Neuregulin-1 EGF-like domain. The assay is described as follows: binders of neuregulin-1 EGF-like domain, primary screen, biochemical, small-molecule microarray, 635 nm fluorescence (AID 1081).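 Note: binding of the protein to compounds printed on small-molecule microarray slides.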 The note with it: small-molecule microarray binding, higher = more signal.
A short description of assay [8]: FRG1 promoter luciferase signal modulators, primary screen, FRG1 inhibition for FSHD, cell-based, C2C12 myotubes, firefly/Renilla luciferase, luminescence (AID 1084). The following applies: higher = more signal, called active from +8 up or from −8 down.
Assay [9] can be described thus: binders of probe aFST on microarray, primary screen, stem cell growth factor project, biochemical, small-molecule microarray, fluorescence 635/667 (AID 1086).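 Note: score merges 667 nm fluorescence with signal-to-noise of each printed compound spot.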 The note with it: higher = more signal.
Assay [10] is described as follows: binders of probe aHhip on microarray, primary screen, stem cell growth factor project, biochemical, small-molecule microarray, fluorescence 635/667 (AID 1087).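 Note: score merges spot fluorescence at 667nm with spot signal to noise ratio.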 The following applies: higher = more signal.
Assay [11] deals with PRMT1 (protein arginine N-methyltransferase 1). The assay is described as follows: PRMT1 binders on small-molecule microarrays, primary screen, biochemical, small-molecule microarray, 635 nm fluorescence (AID 1088).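 Note: binding of Prmt1 protein to compounds spotted on small-molecule microarray slides.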 The following applies: small-molecule microarray binding, higher = more signal.
The nature of assay [12]: yeast growth modulation, basal conditions, primary screen, YJM789 clinical isolate, OD600, 24 h (AID 1089).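 Note: growth of clinical yeast isolate S. cerevisiae YJM 789 seeded 1000 cells per well; test concentration not given here.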 The note with it: S. cerevisiae YJM789 growth, higher = more signal, called active from +8 up or from −8 down.
Assay [13] is described as follows: fission yeast growth modulation, primary screen, strain 972, OD600, 24 h, no modulator (AID 1090).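 Note: basal condition with compound alone and no growth modifier present; test concentration not given here.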 The following applies: S. pombe 972 growth, higher = more signal, called active from +8 up or from −8 down.
Assay [14] can be described thus: S. cerevisiae growth modulation with rapamycin, primary screen, strain BY4716, OD600, 96 h (AID 1091). Note: test concentration not given here. The following applies: higher = more signal, called active from +8 up or from −8 down.
Assay [15] concerns the target Torsin-1A-interacting protein 2 (Homo sapiens) (UniProt Q8NFQ8). In words: LULL1 binders on small-molecule microarray, primary screen, cell lysate, human LULL1 lysate, 635/667 nm fluorescence (AID 1092).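 Note: score merges per-feature 667 nm fluorescence with signal-to-noise.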 The note with it: hLULL1 lysate binding, 635 nm fluorescence, higher = more signal.
A short description of assay [16]: E. coli growth modulation, two-sided OD650, primary screen, E. coli filamentation project, strain DRC41, 24 h (AID 1093).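 Note: MC1000 strain lacking acrAB efflux and sulA so SOS filamentation is blocked; test concentration not given here.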 The following applies: OD650, 24 h, higher = more signal, called active from +8 up or from −8 down.
Assay [17] can be described thus: small-molecule microarray binders of probe aLefty2, primary screen, biochemical, biotinylated probe, 635/667 nm fluorescence (AID 1094).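 Note: score merges spot fluorescence near 667 nm with spot signal-to-noise ratio.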 The note with it: higher = more signal.
Assay [18] has as its system Noggin (protein binding on small-molecule microarray). In words: Noggin binders on small-molecule microarray, primary screen, biochemical, 635/667 nm fluorescence (AID 1095).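 Note: score merges 667 nm feature fluorescence with signal to noise over triplicate slides.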 The note with it: 635 nm fluorescence, higher = more signal.
Assay [19] deals with Neurogenic locus notch homolog protein 3 (Homo sapiens) (UniProt Q9UM47). In words: NOTCH3 binders on small-molecule microarray, primary screen, biochemical, 635/667 nm fluorescence (AID 1096). The note with it: NOTCH3 binding, 635 nm fluorescence, higher = more signal.
Sequence of Neurogenic locus notch homolog protein 3 (Homo sapiens) (Q9UM47 whole entry, looked up): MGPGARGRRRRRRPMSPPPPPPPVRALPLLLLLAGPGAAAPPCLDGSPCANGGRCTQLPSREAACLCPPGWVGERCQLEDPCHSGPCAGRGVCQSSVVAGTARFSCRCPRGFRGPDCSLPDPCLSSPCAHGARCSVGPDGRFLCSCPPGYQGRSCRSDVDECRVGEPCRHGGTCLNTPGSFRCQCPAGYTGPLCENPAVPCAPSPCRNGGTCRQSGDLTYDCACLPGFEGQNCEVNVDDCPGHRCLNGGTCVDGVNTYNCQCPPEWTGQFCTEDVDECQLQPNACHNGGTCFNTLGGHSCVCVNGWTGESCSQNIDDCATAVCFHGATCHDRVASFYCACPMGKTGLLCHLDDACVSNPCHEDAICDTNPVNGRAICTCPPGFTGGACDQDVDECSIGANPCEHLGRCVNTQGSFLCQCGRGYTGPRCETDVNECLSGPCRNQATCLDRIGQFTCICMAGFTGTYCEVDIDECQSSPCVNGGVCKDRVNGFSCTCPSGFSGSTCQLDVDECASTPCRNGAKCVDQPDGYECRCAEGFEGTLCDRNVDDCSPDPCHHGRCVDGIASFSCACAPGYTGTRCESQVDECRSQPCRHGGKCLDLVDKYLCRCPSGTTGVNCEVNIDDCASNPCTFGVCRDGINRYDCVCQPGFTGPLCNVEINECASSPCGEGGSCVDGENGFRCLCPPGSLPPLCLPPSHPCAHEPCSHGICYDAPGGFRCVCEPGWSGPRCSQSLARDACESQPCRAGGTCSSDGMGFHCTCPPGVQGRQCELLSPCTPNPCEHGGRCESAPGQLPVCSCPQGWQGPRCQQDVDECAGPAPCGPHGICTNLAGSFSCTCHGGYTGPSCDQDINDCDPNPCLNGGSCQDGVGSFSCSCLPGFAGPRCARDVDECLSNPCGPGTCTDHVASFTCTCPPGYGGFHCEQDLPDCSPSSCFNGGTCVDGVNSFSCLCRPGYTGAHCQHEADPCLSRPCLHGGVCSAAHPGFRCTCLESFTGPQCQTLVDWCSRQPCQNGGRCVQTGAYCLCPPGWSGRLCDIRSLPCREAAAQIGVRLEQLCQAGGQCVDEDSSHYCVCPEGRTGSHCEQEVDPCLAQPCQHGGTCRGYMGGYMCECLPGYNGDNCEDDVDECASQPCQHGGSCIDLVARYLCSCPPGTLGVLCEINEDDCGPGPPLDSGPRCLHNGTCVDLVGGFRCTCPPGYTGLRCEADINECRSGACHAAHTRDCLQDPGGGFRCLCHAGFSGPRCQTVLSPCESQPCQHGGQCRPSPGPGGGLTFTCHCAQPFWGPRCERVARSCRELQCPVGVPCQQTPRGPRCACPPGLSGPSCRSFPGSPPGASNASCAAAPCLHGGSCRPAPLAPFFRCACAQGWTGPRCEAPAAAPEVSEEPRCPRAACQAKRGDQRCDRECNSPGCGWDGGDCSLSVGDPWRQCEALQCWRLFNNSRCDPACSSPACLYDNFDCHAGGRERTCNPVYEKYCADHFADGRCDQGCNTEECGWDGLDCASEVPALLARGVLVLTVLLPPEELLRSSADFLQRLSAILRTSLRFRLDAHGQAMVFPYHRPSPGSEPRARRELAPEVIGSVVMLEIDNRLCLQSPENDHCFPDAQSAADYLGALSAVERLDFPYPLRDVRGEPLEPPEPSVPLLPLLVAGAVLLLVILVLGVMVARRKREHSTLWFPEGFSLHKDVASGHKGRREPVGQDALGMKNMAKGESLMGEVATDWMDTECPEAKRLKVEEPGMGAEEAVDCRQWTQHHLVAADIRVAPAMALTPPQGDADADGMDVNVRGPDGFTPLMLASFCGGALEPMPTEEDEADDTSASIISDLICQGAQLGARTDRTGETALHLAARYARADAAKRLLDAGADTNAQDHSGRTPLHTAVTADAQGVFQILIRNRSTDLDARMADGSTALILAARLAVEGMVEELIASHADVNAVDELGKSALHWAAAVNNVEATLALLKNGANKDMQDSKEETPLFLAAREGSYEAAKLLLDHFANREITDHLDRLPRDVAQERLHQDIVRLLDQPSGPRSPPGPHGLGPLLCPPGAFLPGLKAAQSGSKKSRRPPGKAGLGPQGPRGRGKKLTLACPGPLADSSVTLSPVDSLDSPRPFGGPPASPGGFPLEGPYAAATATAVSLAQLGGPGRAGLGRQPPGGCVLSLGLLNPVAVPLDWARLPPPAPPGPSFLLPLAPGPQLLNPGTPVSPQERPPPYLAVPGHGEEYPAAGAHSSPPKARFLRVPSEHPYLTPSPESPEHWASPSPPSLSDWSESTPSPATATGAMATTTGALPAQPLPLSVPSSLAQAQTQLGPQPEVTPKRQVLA
Assay [20] can be described thus: small-molecule microarray binders of probe aEGFR, primary screen, biochemical, biotinylated probe, 635/667 nm fluorescence (AID 1097).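 Note: probe is a biotinylated anti-EGFR antibody binding compounds printed on slides; score combines fluorescence near 667 nm and signal to noise of each spot.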 The note with it: higher = more signal.

As for `C[C@H]1CC[C@@H](C(=O)O)N[C@@H]1c1ccc(C#Cc2ccccc2)cc1`, the composite z-score was -0.214 in assay [1]; 0.0872 in assay [2]; 0.0166 in assay [3]; 0.505 in assay [4]; 1.32 in [5]; 0.736 in assay [6]. Moreover, the composite z-score in assay [7] was 1.24; in [9], 0.316; in [10], 0.176; in assay [11], 1.52; in assay [15], 1.78; in assay [17], -0.0615. Besides, the composite z-score was 0.875 in [18], 1.09 in assay [19] and 0.0651 in assay [20]. Moreover, the z-score in assay [8] is 3.31 (inactive); in [12], -26.4 (active); in assay [13], -21.1 (active); in [14], -3.15 (inactive); in assay [16] it was 0.161 (inactive).
For `CO[C@@H](C1CCCCC1)[C@@H](C)[C@H](OCc1cccc(Br)c1)[C@@H](C)CO`, the composite z-score in [1] was -0.284; in assay [2], -0.0003; in [3], -0.0909; in [4], 0.179; in assay [5] it was -0.0552; in assay [6] it was -0.194. Also, the composite z-score is -0.511 in assay [7]; 0.306 in [9]; -0.0173 in assay [10]; 0.0812 in assay [11]; 0.366 in assay [15]; -0.181 in assay [17]. Besides, the composite z-score was 0.307 in [18], 0.322 in assay [19] and -0.0549 in [20]. Also, the z-score in assay [8] was 2.57 (inactive); in assay [12] it was -0.407 (inactive); in [13], -16.4 (active); in assay [14] it was -1.11 (inactive); in assay [16], 0.114 (inactive).
Regarding `CC(C)=NO[C@@H](C)c1cn([C@H](CO)Cc2ccccc2)nn1`, the composite z-score was -0.0953 in assay [1]; 0.463 in assay [2]; 0.153 in [3]; 0.423 in [4]; 0.579 in assay [5]; 0.763 in [6]. For the same compound, the composite z-score in assay [7] was 0.442; in [9], 0.907; in [10] it was 0.132; in assay [11], 0.99; in assay [15], 1.03; in assay [17], -0.127. For the same compound, the composite z-score in assay [18] worked out at 0.946; in assay [19], 0.331; in [20] it was 0.255. For the same compound, the z-score was -0.88 (inactive) in assay [8]; -1.93 (inactive) in [12]; -2.29 (inactive) in assay [13]; -0.735 (inactive) in [14]; -0.409 (inactive) in [16].
Turning to `CC(C)(C)N1C(=O)[C@H]2[C@H]3[C@H](O)[C@H](O)CC(=NOC[C@@H](O)COCc4ccco4)[C@H]3CC[C@H]2C1=O`, the composite z-score was 0.784 in assay [1]; 0.733 in assay [2]; -0.0423 in assay [3]; 0.227 in assay [4]; 0.0009 in assay [5]; 0.107 in [6]. The composite z-score in assay [7] is 0.173; in [9], 0.616; in assay [10], -0.0003; in assay [11], 0.446; in [15] it was 0.937; in assay [17], 0.0913. Moreover, the composite z-score in [18] is -0.192; in assay [19], -0.0654; in assay [20], -0.12. In addition, the z-score in [8] is -0.241 (inactive); in assay [12], 0.009 (inactive); in assay [13] it was 0.287 (inactive); in assay [14] it was -0.229 (inactive); in assay [16], 0.697 (inactive).
As to `COc1ccc(COC(=O)NN=C2C[C@@H](O)[C@@H](O)[C@@H]3[C@@H]4C(=O)N(c5cccc(Oc6ccccc6)c5)C(=O)[C@@H]4CC[C@H]23)cc1`, the composite z-score in assay [1] is 0.937; in assay [2] it was -0.379; in [3], -0.138; in assay [4] it was 0.0478; in [5], -0.311; in assay [6], 0.783. For the same compound, the composite z-score in assay [7] is -0.317; in assay [9] it was 0.85; in assay [10] it was -0.0994; in [11] it was -0.412; in assay [15], 0.717; in assay [17], 0.297. Also, the composite z-score is -0.476 in [18], 0.148 in [19] and -0.109 in assay [20]. Further, the z-score was 0.632 (inactive) in assay [8]; 0.135 (inactive) in assay [12]; -0.655 (inactive) in assay [13]; -0.693 (inactive) in assay [14]; 1.02 (inactive) in assay [16].
